Structures are written as SMILES. A number with no mark means an inactive call. Results filed as inconclusive are left out. Activity calls are given as the source filed them. Calls follow the shape of the dose curve; as a rule, active = well fitted curve in the direction sought with a large enough effect; inconclusive = small, poorly fitted or top-dose-only effect, or another doubt; inactive = no such curve, though single readings can be large; an effect the other way counts as inactive or inconclusive. Where a SMILES comes first, the peptide text is derived from it. The star is where a group is joined. AMC = Cc1cc(=O)oc2cc(N*)ccc12; Cbz = O=C(OCc1ccccc1)*; Hexanoyl = CCCCCC(=O)*

For 30 compounds, Potency, activity, negative = inhibition and redox activity (% of DA3003) results are on record in PubChem BioAssay (NCATS).

The subject of assay [1] is Nanoluciferase (engineered Oplophorus gracilirostris luciferase). Description: Primary Nanoluciferase (NLuc) qHTS assay for identification of artifact compounds. (AID 1845222). Also: potency is read from the fitted curve at half-maximal effect.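 As to activity, negative = inhibition: NLuc secreted into diluted conditioned medium of S16 cells; 0% = DMSO and -100% = no enzyme.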 Particulars: NLuc-conditioned medium, Nano-Glo luminescence, 5 min; series mostly up to 54.1 µM. An outline of the steps:
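Concentration-response data were obtained by luminescence after 5 min with Nano-Glo substrate at 1:100. The enzyme was diluted S16 NLuc-expressing cell medium, preincubated with compound for 15 min at RT. Curves were fitted with a 4-parameter Hill model.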

Assay [2] is described as follows: Primary redox qHTS assay for identification of artifact compounds. (AID 1845223).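 Also: 0% = DMSO and 100% = reference compound.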 Particulars: Amplex Red/HRP redox cycling with DTT, fluorescence; series mostly up to 53.8 µM. An outline of the steps:
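Amplex Red (25 uM) and HRP (250 mU/mL) in HBSS, with compounds for 15 min, then 250 uM DTT for 30 min, room temperature, dark. Fluorescence 525/598 nm read; normalized to DMSO and 10 uM DA3003; Hill fit.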
A general note: In qHTS, concentration-response curves come from the screen itself.

For the compound `C=C1CCc2occ(C)c2[C@H]2[C@H]1[C@@]13O[C@@]1(C[C@@H](C)[C@H]3OC(C)=O)[C@H]1O[C@@]21C`, the Potency result in assay [1] and in assay [2] was “inactive” each time.
`CCOc1ccc(-c2nn3ncccc3c2-c2ccc(S(C)(=O)=O)cc2)cc1`: the Potency result in assay [1] and in assay [2] was “inactive” in each case.
Turning to `O=C(OCC1OC(Oc2ccc(O)cc2COC(=O)C2(O)C(O)CCC(=O)C2OC(=O)C2C=CCC2)C(OC(=O)C2C=CCC2)C(O)C1O)C1C=CCC1` (stereo not given), the Potency entry in assay [1] and in assay [2] was “inactive” each time.
Turning to `CC1(C)CCC2(C(=O)O)C(O)CC3(C)C(=CCC4C5(C)CCC(OC6OC(CO)C(O)C(O)C6OC6OC(CO)C(O)C(O)C6OC6OCC(O)(CO)C6O)C(C)(C)C5CCC43C)C2C1` (stereo not given), the activity, negative = inhibition in assay [1] was 1.68% [at 11.6 µM]. In assay [2], the redox activity (% of DA3003) is 17% [at 11.5 µM].
On to `CCCCCC(=O)N1CCC[C@H]1C(=O)N[C@@H](Cc1ccc(O)cc1)C(=O)OC` (Hexanoyl-Pro-Tyr-OMe), for which the Potency entry in assay [1] and in assay [2] was “inactive” throughout.
As for `CC1(C)COC(=O)[C@@H]1O[C@@H]1O[C@H](CO)[C@@H](O)[C@H](O)[C@H]1O`, the Potency entry in assay [1] and in assay [2] was “inactive” each time.
As to `CC(=O)OC1C(CO)OC(O[C@H]2[C@H](OC(=O)[C@]34CCC(C)(C)C[C@H]3C3=CCC5[C@@]6(C)CC[C@H](O[C@@H]7O[C@H](C(=O)O)[C@@H](O)[C@H](O[C@@H]8OC[C@@H](O)[C@H](O)[C@H]8O)[C@H]7O[C@@H]7O[C@H](CO)[C@H](O)[C@H](O)[C@H]7O)[C@@](C)(C=O)C6CC[C@@]5(C)[C@]3(C)C[C@H]4O)O[C@H](C)[C@H](OC3OC(C)C(OC4OCC(O)C(O)C4O)C(O)C3O)[C@@H]2O)C(O)C1O` (stereo not given in full), in assay [1], the activity, negative = inhibition was 1.69% [at 11.6 µM]. In assay [2], the redox activity (% of DA3003) was 3.62% [at 11.5 µM].
For the compound `C=C1C(OC(C)=O)CCC2(C)CC3(O)OC(=O)C(C)=C3CC12` (stereo not given), the Potency entry in assay [1] and in assay [2] was “inactive” each time.
Consider `Cc1cc(=O)oc2cc(NC(=O)[C@H](CCC(=O)O)NC(=O)[C@H](CC(C)C)NC(=O)[C@H](CC(C)C)NC(=O)OCc3ccccc3)ccc12` (Cbz-Leu-Leu-Glu-{AMC}), for which the Potency result in assay [1] and in assay [2] was “inactive” each time.
Regarding `C/C=C/C=C/C=C/C(=O)OC1C=C2C(O)OC(=O)[C@]2(O)[C@@]2(C)CCCC(C)(C)[C@H]12` (stereo not given in full), the Potency entry in assay [1] and in assay [2] was “inactive” each time.
As to `CC(NC(=O)c1ccccc1N)C(=O)O` (stereo not given), the Potency result in assay [1] and in assay [2] was “inactive” each time.
With `COc1c(O)cc2c(c1O)C(=O)O[C@H](C)[C@H]2O`, the Potency entry in assay [1] and in assay [2] was “inactive” in each case.
As to `COc1cc(O)cc(O[C@@H]2O[C@H](CO)[C@@H](O[C@@H]3OC[C@](O)(CO)[C@H]3O)[C@H](O)[C@H]2O)c1OC`, the Potency entry in assay [1] and in assay [2] was “inactive” each time.
On to `CC(NC(=O)[C@H](Cc1ccccc1)NC(=O)OCc1ccccc1)C(=O)CF` (stereo not given in full), for which the Potency result in assay [1] and in assay [2] was “inactive” throughout.
On to `O=C(Nc1cc(-c2ccccc2)nn1-c1ccccc1)c1ccc([N+](=O)[O-])cc1`, for which the Potency result in assay [1] and in assay [2] was “inactive” throughout.
Turning to `COC(=O)c1[nH]c(=O)c2ccccc2c1-c1ccc[nH]1`, the Potency result in assay [1] and in assay [2] was “inactive” each time.
For the compound `CC(=O)OCC1OC(O[C@H]2CC[C@@]3(C)C(CC[C@]4(C)C3CC=C3[C@@H]5CC(C)(C)CC[C@]5(C(=O)O)CC[C@]34C)[C@]2(C)CO)C(O)C(O)C1OC1OC(C)C(O)C(OC2OCC(O)C(O)C2O)C1O` (stereo not given in full), the activity, negative = inhibition in assay [1] was 3.41% [at 11.6 µM]. The redox activity (% of DA3003) in assay [2] was -4.45% [at 11.5 µM].
For `NC(=O)[C@H](Cc1ccccc1)NC(=O)[C@H](CCCN=C(N)N)NC(=O)C12CC3CC(CC(C3)C1)C2`, in that order: 3.23% [at 11.6 µM] and -2.26% [at 11.5 µM].
Take `CCC/C=C1\OC(=O)C2=C1CCC(O)C2O` (stereo not given): the Potency result in assay [1] and in assay [2] was “inactive” in each case.
On to `CC(=O)Nc1cccc2c1c(Sc1ccc(Cl)cc1)c(C)n2CC(=O)O`, for which the Potency in assay [1] is 10.7 µM (active). Further, the Potency result in assay [2] was “inactive”.
The corresponding values for `CC/C=C\[C@H](O)[C@H](O)C1=C(C)C(=O)[C@]2(O1)C(=O)N[C@@](O)(C(=O)c1ccccc1)[C@@H]2O` are “inactive” and “inactive”.
For `Cc1ccc(Nc2nnc(-c3ccc([N+](=O)[O-])cc3)o2)cc1Cl`, in that order: “inactive” and “inactive”.
The corresponding values for `CC(CNS(=O)(=O)C(C)C)c1ccc(-c2ccc(C#N)cc2)cc1` (stereo not given) are “inactive” and “inactive”.
Take `Cc1ccc([C@@H]2CC=C(C(=O)O)[C@H](c3ccc(C(C)(C)C)cc3)N2S(=O)(=O)c2ccc(C)cc2)cc1`: the Potency result in assay [1] and in assay [2] was “inactive” in each case.
As to `C=C1CCC2[C@](C)(CO)CCC[C@@]2(C)[C@@H]1CCC1=CCOC1=O` (stereo not given in full), the Potency result in assay [1] and in assay [2] was “inactive” each time.
For the compound `C=C1CC23CC1CCC2C12OC(=O)C(C)(C(O)CC1O)C2C3C(=O)O` (stereo not given), the Potency result in assay [1] and in assay [2] was “inactive” in each case.
`COC(=O)C1=COC(OC2OC(CO)C(O)C(O)C2O)C2C(COC(=O)/C=C/c3ccc(O)c(O)c3)C(O)C(O)C12` (stereo not given): the Potency result in assay [1] and in assay [2] was “inactive” throughout.
For the compound `CC(=O)OC[C@]12[C@@H](OC(=O)c3ccoc3)C[C@@H]3[C@@H](OC(C)=O)[C@]1(OC3(C)C)[C@@](C)(O)C[C@H](OC(=O)c1ccoc1)[C@@H]2OC(=O)c1ccoc1`, the Potency entry in assay [1] and in assay [2] was “inactive” throughout.
As to `C=C1CCC2[C@](C)(CCC[C@]2(C)C(=O)O)[C@H]1CC/C(C)=C/C(=O)OC` (stereo not given in full), the Potency result in assay [1] and in assay [2] was “inactive” each time.
For the compound `CC(C)CC(=O)O[C@@H]1O[C@H](CO)[C@@H](O[C@H]2O[C@H](C)[C@@H](N[C@H]3C=C(CO)[C@@H](O[C@H]4O[C@H](CO)[C@@H](O[C@H]5O[C@H](CO)[C@@H](O[C@H]6O[C@H](CO)[C@@H](O)[C@H](O)[C@H]6O)[C@H](O)[C@H]5O)[C@H](O)[C@H]4O)[C@H](O)[C@H]3O)[C@H](O)[C@H]2O)[C@H](O)[C@H]1O`, the activity, negative = inhibition in assay [1] was 0.158% [at 11.6 µM]. In assay [2], the redox activity (% of DA3003) was 4.39% [at 11.5 µM].
